An excerpt weighted towards active compounds, which were near 3.8% of everything screened.
ERb SRC1 inh: ER-beta (human) coactivator binding inhibition. TR-FRET ER-beta LBD / SRC1-Cy5 peptide binding; receptor agonist-loaded with 1 µM estradiol. actives 1.3% (n = 86,000). inhibition, % at 25.6 µM. Q92731;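 active = compounds whose percent inhibition of the receptor-coactivator binding signal exceeds about 50% in the single-dose screen, limit read from the data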;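 note: 0% = receptor plus peptide wells without compound and 100% = peptide-only wells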
ERa SRC1 inh: blocks coactivator binding to human estrogen receptor alpha; actives 1.7% (n = 86,000); inhibition, % at 25.6 µM; P03372; TR-FRET ER-alpha LBD / SRC-1 peptide, estradiol-bound; in the data active = inhibition above about 50%;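 note: 0% = receptor plus peptide control and 100% = peptide only without receptor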
Target sequence (P03372 whole entry, looked up, the tested form may be a part): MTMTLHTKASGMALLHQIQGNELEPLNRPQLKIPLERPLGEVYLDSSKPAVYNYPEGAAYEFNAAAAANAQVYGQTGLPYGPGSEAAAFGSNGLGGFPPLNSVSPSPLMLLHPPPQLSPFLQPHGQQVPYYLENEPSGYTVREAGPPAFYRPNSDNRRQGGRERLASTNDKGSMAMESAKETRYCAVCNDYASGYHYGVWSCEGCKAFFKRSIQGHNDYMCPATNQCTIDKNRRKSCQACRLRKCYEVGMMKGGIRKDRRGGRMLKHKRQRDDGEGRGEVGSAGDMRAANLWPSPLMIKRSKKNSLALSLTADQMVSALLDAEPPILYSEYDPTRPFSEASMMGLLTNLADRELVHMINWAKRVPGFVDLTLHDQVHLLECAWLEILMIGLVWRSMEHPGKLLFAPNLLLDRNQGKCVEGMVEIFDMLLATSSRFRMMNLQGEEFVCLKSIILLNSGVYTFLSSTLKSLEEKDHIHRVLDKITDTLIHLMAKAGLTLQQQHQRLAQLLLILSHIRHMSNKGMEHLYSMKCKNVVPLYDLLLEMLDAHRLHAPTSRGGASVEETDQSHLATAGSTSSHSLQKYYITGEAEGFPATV
Smad3 FoxH1 inh: inhibitors of human Smad3 transcription factor binding; TR-FRET Smad3/Dy647-FoxH1 peptide binding, europium anti-His; actives 0.29% (n = 88,000); inhibition, % at 25 µM;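 active = compounds that reduce the energy-transfer binding signal between the protein and its labelled peptide by more than half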;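 note: 0% = Smad3 plus labelled peptide maximal FRET and 100% = peptide-only background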
ERa SRC1 pot: ER-alpha (human) coactivator binding potentiation; P03372; TR-FRET ERalpha-LBD/SRC-Cy5 coactivator binding, 2 h; 100 = basal binding, no effect; coactivator binding (% of control), % at 25.6 µM; actives 1.3% (n = 86,000); AID 639; in the data active = activity above about 200%;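 note: binding measured in presence of low estradiol as agonist stimulus; 0% = peptide alone without receptor and 100% = receptor with peptide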
Calb biofilm kill: kills Candida albicans biofilms; inhibition, % at 6 µM; actives 0.14% (n = 85,000); C. albicans biofilm + clotrimazole, Alamar Blue;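 active = inhibition above 20%; inactive = inhibition below 20%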;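 note: preformed 24 hr biofilms exposed to compound for 48 hr; 0% = biofilm without compound and 100% = blank killed by clotrimazole plus chlorhexidine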
* = called active by the depositor; x = no result given; [ ] = another dose, or the depositor's remark.

SMILES	ERb SRC1 inh	ERa SRC1 inh	Smad3 FoxH1 inh	ERa SRC1 pot	Calb biofilm kill
CCOC(=O)c1cc2c(=O)n3cccc(C)c3nc2n(Cc2ccco2)c1=NC(=O)c1cccnc1	58.2*[fluorescence artefact?]	55.2*[fluorescence artefact?]	10.2	64.1	9.0
Cc1cc(C)c2nc(-c3ccccn3)cc(C(=O)Nc3cc(C)on3)c2c1	10.1	5.8	11.8	102.5	5.8
Nc1c(S(=O)(=O)c2cccs2)c2nc3ccccc3nc2n1Cc1ccccc1	4.2	24.7	-8.5	205.8*	8.9
Cc1ccc(-c2cc(C(=O)Nc3ccccc3C)c3ccccc3n2)o1	56.2*[fluorescence artefact?]	78.0*[fluorescence artefact?]	9.7	65.6	5.3
C[C@@]12CC[C@H]3c4ccc(O)cc4CC[C@@H]3[C@H]1CC[C@H]2OC(=O)CCc1ccccc1	x	x	13.3	x	x
Cc1nnc(Sc2nc3c(c(=O)n(C)c(=O)n3C)n2Cc2ccccc2Cl)s1	0.8	63.9*[fluorescence artefact?]	6.1	101.7	-2.3
Cc1cc(C)c(C#N)c(SCC(=O)Nc2nnc(-c3ccccc3)s2)n1	6.2	-14.7	-9.7	207.5*[fluorescence artefact?]	2.8
CCOC(=O)c1ccc(-n2c(C)nc3c(cnn3-c3ccc(Cl)cc3)c2=O)cc1	-3.2	-6.6	6.8	95.0	33.5*
COc1ccccc1NS(=O)(=O)c1ccc(C(=O)OCC(=O)NCc2ccco2)cc1	45.1	72.6*[fluorescence artefact?]	-3.1	63.4	7.4
Cc1cc(-c2nc3cccnc3s2)ccc1NS(=O)(=O)c1ccc2c(c1)OCCO2	15.9	9.9	3.0	204.1*[fluorescence artefact?]	10.6
CC(C)=C[C@H]1[C@H](COC(=O)c2cc3c(cc2Cl)OCO3)C1(C)C	x	x	5.1	x	x
Nc1ccc(S(=O)(=O)NCCS(=O)(=O)O)cc1	x	x	1.6	x	x
Nc1ccc(S(=O)(=O)c2ccc(NC(=O)c3cccnc3)cc2)cc1	x	x	56.7*	x	x
COc1ccc(Cn2cc3c(-c4ccc(F)cc4)nnc-3c3cc(OC)c(OC)cc32)cc1	34.0	48.6	8.2	262.4*[fluorescence artefact?]	2.4
O=C(Nc1cccc2ccccc12)c1cn(-c2ccccc2)nc1-c1cccs1	-1.8	10.1	0.4	202.8*[fluorescence artefact?]	1.6
CCc1ccc(N(CC(=O)Nc2nc3ccc(C)cc3s2)S(=O)(=O)c2c(C)noc2C)cc1	13.2	-3.4	8.0	106.9	11.6
Cc1ccc2nc(N3CCN(S(=O)(=O)c4ccc(C)c(Cl)c4)CC3)c(C#N)cc2c1	50.1*[fluorescence artefact?]	48.0	-2.1	243.9*[fluorescence artefact?]	1.9
Oc1cc(CN2COc3ccccc32)c(O)cc1CNC1CCCCC1	x	x	74.5*	x	x
Cc1ccc2cc(C#N)c(N3CCCN(S(=O)(=O)c4ccccc4)CC3)nc2c1C	54.7*[fluorescence artefact?]	39.0	9.0	362.6*[fluorescence artefact?]	2.7
O=C(O)c1ccccc1C(=O)Nc1cc2c(cc1Br)-c1ccccc1C2=O	x	x	100.7*	x	x
COc1cc(C(=O)Oc2c(CN3CCOCC3)cc(Cl)c3cccnc23)cc(OC)c1OC	4.5	-9.6	10.2	218.1*	-5.2
COc1ccc(OC)c(S(=O)(=O)N2CCCc3ccccc32)c1	0.9	-2.5	-7.9	105.7	5.2
N#Cc1c(NC(=O)CN2CCCCC2)sc2c1CCC2	36.9	14.9	-9.1	57.1	-0.6
CCc1nnc2sc(-c3ccc(NC(=O)c4ccco4)cc3)nn12	2.8	9.1	-0.1	103.8	-0.6
Cc1cccc(S(=O)(=O)c2c(N)n(Cc3ccco3)c3nc4ccccc4nc23)c1	61.2*	47.0	14.3	88.2	3.7
SMILES	ERb SRC1 inh	ERa SRC1 inh	Smad3 FoxH1 inh	ERa SRC1 pot	Calb biofilm kill
COc1cccc(-c2nnn(CC(=O)Nc3ccc(C)cc3C)n2)c1OC	30.6	26.9	3.6	283.0*[fluorescence artefact?]	4.8
CCCCNC(=O)C(Cc1ccccc1)NS(=O)(=O)c1ccc2c(c1)c(=O)n(C)c(=O)n2C (centres undefined)	12.3	85.5*[fluorescence artefact?]	-7.6	122.3	11.8
NC1=NC2(CCCCC2)n2c(nc3ccccc32)N1	2.8	52.1*[fluorescence artefact?]	0.6	35.7	-1.2
COc1c(F)c(F)c(C(=O)Nc2ccc3oc(-c4ccncc4)nc3c2)c(F)c1F	18.8	23.7	-6.3	140.0	-2.2
N[C@@H](Cc1nn[nH]n1)C(=O)O	x	x	3.8	x	x
CCC(=O)c1ccc(OC(=O)c2ccc(Br)o2)cc1	-1.1	3.1	-0.3	124.0	5.4
Cc1ccnc(NC(=O)c2c(O)c3ccccc3n(C)c2=O)c1	18.2	21.3	4.3	344.6*[fluorescence artefact?]	7.5
OCCCSCCO	x	x	-0.4	x	x
Cc1ccc(S(=O)(=O)N(CCC(=O)O)Cc2ccc(Cl)cc2)cc1	4.5	2.0	2.5	128.2	3.0
CC(=O)Nc1nc(NC(C)=O)c2[nH]c(CO)nc2n1	x	x	9.9	x	x
O=C(O)C[C@H](Cc1ccccc1)C(=O)O	x	x	-2.1	x	x
Clc1ccc(OCc2nn3c(-c4ccco4)nnc3s2)c(Cl)c1	49.9	66.2*[fluorescence artefact?]	17.8	173.1	-2.8
Cc1nn(-c2ccc(S(=O)(=O)O)cc2)c(O)c1N=Nc1ccc(-c2ccc(N=Nc3ccc4c(S(=O)(=O)O)cc(S(=O)(=O)O)c(N)c4c3O)c(O)c2)cc1O.[Cu].[Cu]	x	x	101.0*	x	x
CCOc1ccc(NS(=O)(=O)c2ccc3[nH]cc(C(=O)NCCOC)c(=O)c3c2)cc1	3.3	-2.8	11.2	104.7	4.7
Cc1cccc2nc(Cn3c(=O)n(CCC(=O)NCc4ccco4)c(=O)c4sccc43)cc(=O)n12	-4.9	2.0	6.8	98.6	3.4
CC1(C)[C@@H]2CC[C@@](C)(C2)[C@@H]1OC(=O)c1ccccc1C(=O)O	x	x	1.4	x	x
O=c1c2ccccc2sc2nc(C3CCCCC3)n(Cc3ccco3)c(=O)c12	38.3	46.0	-5.1	222.2*	14.7
Cc1cc(C)n(CC(O)COCc2ccco2)n1 (centres undefined)	-9.8	-7.4	5.0	120.4	3.3
Brc1ccccc1-c1nnc(CSc2nnnn2-c2ccccc2)o1	26.6	51.0*	4.2	88.0	-1.1
O=C(Nc1ccccc1N1CCOCC1)c1ccc2c(c1)C(=O)N(Cc1ccncc1)C2=O	38.6	63.1*[fluorescence artefact?]	0.9	15.1	0.6
O=C1NC(=S)SC1=C1CCCC1	56.2*	45.6	-2.3	38.6	4.8
N#C/C(=C\NC(=S)c1ccncc1)c1nc2ccccc2s1	x	x	2.7	x	x
CN1CCc2nc(SCC(=O)Nc3ccc(F)cc3)c(C#N)cc2C1	49.2	82.9*	15.3	37.7	2.4
CC(=O)Nc1ccc(OCC(O)Cn2cnc3ccccc32)cc1 (centres undefined)	-6.7	-5.4	-8.1	636.3*[fluorescence artefact?]	8.5
Cc1ccc(N2CC(C(=O)Nc3ccccn3)CC2=O)cc1 (centres undefined)	62.5*[fluorescence artefact?]	5.4	-11.7	92.7	-2.4
O=C(c1ccco1)N1CCN(C(=O)c2ccc(Cn3cc(Br)cn3)o2)CC1	0.6	2.4	-13.9	105.1	10.5
Cc1cccc(C(=O)N=c2c(C#N)cc3c(=O)n4cccc(C)c4nc3n2Cc2ccco2)c1	30.0	29.7	0.4	150.2	8.7
